What was measured:
Conditions in all cases: mESC; 2uM; 72 h treatment, harvest day 5
Kenpaullone = compound: O=C1Cc2c([nH]c3ccc(Br)cc23)-c2ccccc2N1 [Kenpaullone]; experiment: fraction of microhomology deletions among edited reads; higher = more MH deletions
Genistein = compound: O=c1c(-c2ccc(O)cc2)coc2cc(O)cc(O)c12 [Genistein]; experiment: as above
[1] = compound: O=c1cc(N2CCOCC2)oc2c(-c3ccc4c(c3)OCCO4)csc12; experiment: as above
Mercaptopurine (6-MP) = compound: S=c1[nH]cnc2nc[nH]c12 [Mercaptopurine (6-MP)]; experiment: as above
[2] = compound: S=c1nc[nH]c2nc[nH]c12 [6-Mercaptopurine (6-MP) Monohydrate]; experiment: as above
[3] = compound: CC(=O)O/N=C1\C(=O)N(Cc2cc(Cl)ccc2Cl)c2ccc(Cl)cc21; experiment: fraction of 1-bp insertions among edited reads; higher = more 1-bp insertion outcomes
[4] = compound: CC(C)(C#N)c1ccc(N2C(=O)OCc3cnc4ccc(-c5cnc6ccccc6c5)cc4c32)cc1; experiment: as above
[5] = compound: CCCCOc1c(C(=O)c2c(F)cc(C)cc2F)c[nH]c2nncc1-2; experiment: as above
[6] = compound: CCN1CCN(CC(=O)Nc2ccc(-c3cccc4c(=O)cc(N5CCOCC5)oc34)c3sc4ccccc4c23)CC1; experiment: as above
[7] = compound: CCc1c2c(nc3ccc(OC(=O)N4CCC(N5CCCCC5)CC4)cc13)-c1cc3c(c(=O)n1C2)COC(=O)[C@]3(O)CC [Irinotecan HCl Trihydrate]; experiment: as above

Row | Target | fraction of microhomology deletions among edited reads (Kenpaullone) | fraction of microhomology deletions among edited reads (Genistein) | fraction of microhomology deletions among edited reads [1] | fraction of microhomology deletions among edited reads (Mercaptopurine (6-MP)) | fraction of microhomology deletions among edited reads [2] | fraction of 1-bp insertions among edited reads [3] | fraction of 1-bp insertions among edited reads [4] | fraction of 1-bp insertions among edited reads [5] | fraction of 1-bp insertions among edited reads [6] | fraction of 1-bp insertions among edited reads [7]
1 | 47.0 (DMSO control at this site: 1-bp insertion 0.095, MH deletion 0.585, edited 0.118) GAGTGGTCCCGAGCCAGGAACTGTGTGTGTTGCAGGGGGGCAGTAACTCCCCAACTCCCTC | 0.486 | 0.508 | 0.554 | 0.46 | 0.401 | 0.0999 | 0.09 | 0.121 | 0.0733 | 0.118
2 | 1.0 (DMSO control at this site: 1-bp insertion 0.521, MH deletion 0.323, edited 0.141) GTGTCACAGTGCACGAGTGACGGGATAATGTGCTGACAGGTAATTGATAGGCTTCCAACTT | 0.197 | 0.286 | 0.276 | 0.227 | 0.218 | 0.514 | 0.557 | 0.595 | 0.243 | 0.586
3 | 39.0 (DMSO control at this site: 1-bp insertion 0.328, MH deletion 0.371, edited 0.204) CTGCACAGTCACTTAGGATAGGAGAAGATGATGTATAGGGTTTAGTGGGAGATGTTGCAAG | 0.264 | 0.404 | 0.406 | 0.356 | 0.371 | 0.334 | 0.385 | 0.418 | 0.163 | 0.423
4 | 21.0 CGATTGAGAGTCAAACGGGCCAGAAAACTCCGGGAACGGGCCAGAAAACTCCGGGGCATGG | 0.17 | 0.202 | 0.158 | 0.16 | 0.165 | 0.0304 | 0.021 | 0.0327 | 0.0195 | 0.0253
5 | 7.0 (DMSO control at this site: 1-bp insertion 0.128, MH deletion 0.374, edited 0.098) TACTCAACCGAGACCTACGCGAACCGAAATCGTATGCCGGTGCGCAAGCAGGGCTGGCGTC | 0.436 | 0.476 | 0.43 | 0.401 | 0.367 | 0.105 | 0.131 | 0.164 | 0.113 | 0.105
6 | 38.0 (DMSO control at this site: 1-bp insertion 0.063, MH deletion 0.487, edited 0.17) GGGCTGGGTGCTAAAATGAGGAGCTCCAAGAAGACTGAGGTGAACCTGGAGGCCCCTGAGC | 0.414 | 0.462 | 0.476 | 0.474 | 0.468 | 0.0549 | 0.0615 | 0.0554 | 0.0485 | 0.0536
7 | 5.0 (DMSO control at this site: 1-bp insertion 0.214, MH deletion 0.567, edited 0.105) CGCTGACCCGAGACCTACGCGAACCGAAATCGGCGACCGGTGCGCAAGCAGGGCTGGCGTC | 0.523 | 0.604 | 0.61 | 0.507 | 0.498 | 0.204 | 0.198 | 0.226 | 0.0634 | 0.239
8 | 18.0 (DMSO control at this site: 1-bp insertion 0.114, MH deletion 0.789, edited 0.094) GCGCAAGTGCATAAGTTTTTCTTAAGGCGTGCCTTTAAGGCGTGCCTTTGTCGGTCCTGGA | 0.759 | 0.797 | 0.833 | 0.734 | 0.733 | 0.0913 | 0.0901 | 0.103 | 0.0252 | 0.109
9 | 43.0 (DMSO control at this site: 1-bp insertion 0.134, MH deletion 0.714, edited 0.104) AGTTTAACTTACTCCGGCCAAAAAAGAACTGCACCTCTGGAGCGGGTTAGTGGTGGTGGTA | 0.658 | 0.671 | 0.688 | 0.614 | 0.592 | 0.0687 | 0.0941 | 0.0843 | 0.0439 | 0.113
10 | 3.0 (DMSO control at this site: 1-bp insertion 0.109, MH deletion 0.149, edited 0.09) TGCTAGCGCCCCCACAAAGCGGACCAGCCAGCACTATAGGGAATAAGGCCAACTTGCACCC | 0.194 | 0.196 | 0.162 | 0.168 | 0.254 | 0.126 | 0.122 | 0.16 | 0.0557 | 0.111
11 | 34.0 (DMSO control at this site: 1-bp insertion 0.184, MH deletion 0.385, edited 0.103) ATTATAGGACCCTGAGGGAGCAGAGATGTGGGAATGGGGGCCGAGCCAATTGTGATGTAAG | 0.473 | 0.534 | 0.476 | 0.424 | – | 0.157 | 0.154 | 0.172 | 0.0647 | 0.184
12 | 25.0 (DMSO control at this site: 1-bp insertion 0.017, MH deletion 0.774, edited 0.143) GGGCCTGAATGGTGTGGACATCTACTCGCTGGTGAGCTGGTGACTGAAAACATTCAGTGGC | 0.739 | 0.773 | 0.772 | 0.71 | 0.694 | 0.0158 | 0.0262 | 0.017 | 0.0169 | 0.0204
13 | 29.0 (DMSO control at this site: 1-bp insertion 0.084, MH deletion 0.745, edited 0.133) TTGATGAACTTCCTCTTCTTCTCATGTCTCCGGTCTCCGGTAGGCCACGTGCATGGCCACT | 0.631 | 0.718 | 0.735 | 0.669 | 0.633 | 0.0853 | 0.0763 | 0.0825 | 0.0366 | 0.0846
14 | 26.0 (DMSO control at this site: 1-bp insertion 0.518, MH deletion 0.262, edited 0.026) AGGGCGCGCCCCACGCACTCTGCGGCAAGTCCCTCTGCGGCAAGTCCTCGGCCCGGAAGAC | 0.244 | 0.296 | 0.338 | 0.311 | 0.297 | 0.507 | 0.45 | 0.513 | 0.131 | 0.466
15 | 31.0 (DMSO control at this site: 1-bp insertion 0.315, MH deletion 0.329, edited 0.026) ACCTCCACAGGCTGGGTGGCCCGGAGGCTGGGCGGCCCGGAGGCTGGGCTGGGCGAGTATC | 0.518 | 0.477 | 0.404 | 0.459 | 0.408 | 0.215 | 0.14 | 0.2 | 0.106 | 0.105
16 | 15.0 GCGCCTCCAATGACCCAGTGGGATCCTACTCCATAATGGGATCCTGGGGATTCCTCGCTCC | – | 0.299 | – | – | 0.339 | 0.254 | 0.168 | – | – | –
17 | 42.0 (DMSO control at this site: 1-bp insertion 0.145, MH deletion 0.655, edited 0.132) GGGCTAAACCTATGAGCACAGTAGAACTAAGGGTGGGTGGTGTAGCTAAAGAACTTGACCA | 0.557 | 0.662 | 0.691 | 0.589 | 0.567 | 0.116 | 0.148 | 0.144 | 0.0719 | 0.125
18 | 17.0 (DMSO control at this site: 1-bp insertion 0.112, MH deletion 0.348, edited 0.058) CCATAGCGCGATAAATATGACGGCTCATCCTGTATGACGGCTCATCCTGTATCAACTGTCC | 0.377 | 0.409 | 0.342 | 0.422 | 0.393 | 0.12 | 0.143 | 0.145 | 0.0756 | 0.161

Source: the supplement of paper PMC8387472
